Laboratory results published in PubChem BioAssay (NCATS).
Records with an inconclusive call do not appear. Activity calls are given as the source filed them. The call rests on the fitted dose curve; in most records, active means well fitted curve in the direction sought with a large enough effect; inconclusive means small, poorly fitted or top-dose-only effect, or another doubt; inactive means no such curve, though single readings can be large; an effect the other way counts as inactive or inconclusive.

How the values were obtained:
[1] = MultiTox-Fluor Cytotoxicity Assay - LYMP1-002 - Live Cells (AID 955);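 further: cells exposed to compound for 16 hours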
Summary of the method: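 Read-out is live-cell protease activity (cell-permeant GF-AFC substrate, fluorescence Ex/Em=405/510), where a decrease indicates acute toxicity. Human lymphoblastoid cells were treated 16 hours at 37 C in a concentration series, and AC50 values came from standard Hill modelling.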

[2] = MultiTox-Fluor Cytotoxicity Assay - LYMP1-002 - Dead Cells (AID 960); further: nearly all actives have a fitted effect of over 60% in size
Summary of the method: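 LYMP1-002 cells 2500/well; 5 hr 37 C pre-incubation; compound 16 hr 37 C; MultiTox-Fluor reagent 60 min RT; dead-cell fluor Ex/Em 485/520. Norm. to DMSO (0%) vs 15 uM tetraoctylammonium bromide (100%); Hill AC50.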

[3] = MultiTox-Fluor Cytotoxicity Assay - LYMP1-003 - Dead Cells (AID 961); further: nearly all actives have a fitted effect of over 70% in size
Summary of the method: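 Dead-cell protease release, detected as bis-AAF-R110 fluorescence at 485/520 nm, was measured in LYMP1-003 cells after 16 h compound treatment at 37 C. AC50 values came from Hill-modeled qHTS curves normalized to DMSO (0%) and 15 uM tetraoctylammonium bromide (100%).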

[4] = MultiTox-Fluor Cytotoxicity Assay - LYMP1-003 - Live Cells (AID 962);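 further: cells exposed to compound for 16 hours at 37 °C; cytotoxic hits lower the live-cell protease signal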
Summary of the method: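 qHTS, 1536-well; 2500 cells/well LYMP1-003; 5 hr 37 C settle; cpd 16 hr 37 C; MultiTox-Fluor reagent 60 min RT; live-cell protease fluor. 405/510; Hill-fit AC50; tetraoctylammonium bromide pos. ctrl.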

[5] = Cell Viability - LYMP1-003 - Assay at 24 hr (AID 963)
Summary of the method: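 Cells seeded at 2500/well, 5 hr at 37 C; compounds added; 24 hr at 37 C; CellTiter-Glo added, 30 min room temperature; luminescence read. Decrease in ATP taken as cytotoxicity, AC50 from Hill modelling.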

[6] = Cell Viability - LYMP1-003 - Assay at 40 hr (AID 964); further: series mostly up to about 92 µM; nearly all actives have a fitted effect of over 60% in size
Summary of the method: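 Cells were seeded at 2500 per well and incubated 5 hr at 37 C. Compounds were added across a concentration series and left 40 hr at 37 C. CellTiter-Glo was added for 30 min at room temperature before luminescence reading.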

[7] = Cell Viability - LYMP2-003 (AID 965);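 further: cells exposed to compounds for 24 h before reading; nearly all actives have a fitted effect of over 50% in size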
Summary of the method: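 Seed 2500 lymphoblastoid cells/well; incubate 5 hr, 37 C; add compounds; incubate 24 hr, 37 C; add CellTiter-Glo, 30 min RT; read luminescence. AC50 from Hill fit.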

[8] = Cell Viability - LYMP2-004 (AID 966); further: nearly all actives have a fitted effect of over 65% in size
Summary of the method: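 Cells seeded 2500/well, rested 5 hr at 37 C, dosed across a concentration series, incubated 24 hr at 37 C, then CellTiter-Glo added for 30 min at room temperature and luminescence read. Hill fitting gave AC50.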

[9] = Cell Viability - LYMP2-005 (AID 967);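 further: series mostly up to about 92 µM; cells exposed to compound for 24 h at 37 °C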
Summary of the method: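 Acute cytotoxicity is scored as a concentration-dependent drop in intracellular ATP in human lymphoblastoid LYMP2-005 cells after 24 h compound treatment. ATP is quantified by luciferase luminescence, and AC50 is derived by Hill-equation modelling.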

[10] = target: Alpha-galactosidase (Coffea arabica) (UniProt Q42656); assay: Counterscreen for Glucocerebrosidase Inhibitors: qHTS Assay for Coffee Bean alpha-Galactosidase at pH 4.5 (AID 957); further: series mostly up to about 77 µM
Summary of the method: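 Coffee bean alpha-galactosidase 2 nM, substrate 4-MU-alpha-Gal 80 uM, pH 4.5 citrate/Tween-20, 20 min RT. Cpd titration 0.7 nM–77 uM. Stop pH 10, fluorescence 365/440 nm; Hill-equation AC50.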

Measured: Potency

Chain of Alpha-galactosidase (Coffea arabica) (Q42656 whole entry, looked up): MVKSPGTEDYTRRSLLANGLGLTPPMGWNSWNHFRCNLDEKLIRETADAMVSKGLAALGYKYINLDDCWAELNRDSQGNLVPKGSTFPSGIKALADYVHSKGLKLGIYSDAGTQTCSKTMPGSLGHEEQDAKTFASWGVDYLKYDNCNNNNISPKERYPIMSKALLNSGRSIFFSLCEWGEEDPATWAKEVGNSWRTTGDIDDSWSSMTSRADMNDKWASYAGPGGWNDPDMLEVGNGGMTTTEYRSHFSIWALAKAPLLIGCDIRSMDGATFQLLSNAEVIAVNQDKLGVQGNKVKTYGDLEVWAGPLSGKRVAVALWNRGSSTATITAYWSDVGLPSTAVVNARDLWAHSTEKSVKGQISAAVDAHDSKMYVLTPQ

CC(C)NC(C)C
not listed: [10]
inactive: all other assays above

CCC(C)(C)c1ccc(O)cc1
not listed: [10]
inactive: all other assays above

COC(=O)C(c1ccccc1)C1CCCCN1 (centres undefined)
not listed: [10]
inactive: all other assays above

C[C@]12CCC(=O)C=C1CC[C@@H]1[C@@H]2CC[C@@]2(C)[C@H]1CC[C@]2(C)O
not listed: [2] | [10]
inactive: all other assays above

CCOC(=O)c1cnc2c(cnn2CC)c1NN=C(C)C
inactive: [10]

NC(=O)N1c2ccccc2C=Cc2ccccc21
inactive: [10]

CC(=O)O[C@H]1C(=O)[C@@]2(C)[C@H]([C@H](OC(=O)c3ccccc3)[C@]3(O)C[C@H](OC(=O)[C@H](O)[C@@H](NC(=O)c4ccccc4)c4ccccc4)C(C)=C1C3(C)C)[C@]1(OC(C)=O)CO[C@@H]1C[C@@H]2O
inactive: [10]

O=c1[nH]cnc2[nH]ncc12
inactive: [10]

O=C(O)CCCc1ccc(N(CCCl)CCCl)cc1
inactive: [1] | [10] | [2] | [3] | [4] | [5]

NCCc1ccc(O)cc1
inactive: all assays above

Clc1ccc(C(c2ccc(Cl)cc2)C(Cl)(Cl)Cl)cc1
not listed: [5] | [10]
inactive: all other assays above

CCCC(C)(COC(N)=O)COC(N)=O
not listed: [10]
inactive: all other assays above

Nc1ccccc1C(=O)O
not listed: [9] | [10]
inactive: all other assays above

CCN(CC)C(=O)c1ccc(O)c(OC)c1
inactive: [10]

C[C@]1(O)CC[C@H]2[C@@H]3CCC4=CC(=O)CC[C@]4(C)[C@@]3(F)[C@@H](O)C[C@@]21C
not listed: [10]
inactive: all other assays above

Oc1ccc(Cl)cc1
not listed: [8] | [9] | [10]
inactive: all other assays above

O=P1(N(CCCl)CCCl)NCCCO1 (centres undefined)
inactive: all assays above

CCOC(=O)CC(SP(=S)(OC)OC)C(=O)OCC (centres undefined)
not listed: [2] | [9] | [10]
inactive: all other assays above
